# Results taken from the supplement of paper PMC4022240.
# ± gives the standard deviation.
# T1: HaloTag-ATRX ADD domain (163-292)
# T1 chain: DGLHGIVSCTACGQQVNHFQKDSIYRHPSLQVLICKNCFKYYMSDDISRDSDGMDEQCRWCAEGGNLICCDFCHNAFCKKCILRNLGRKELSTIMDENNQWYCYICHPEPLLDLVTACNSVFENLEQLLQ
# Molecular target: T1, HaloTag-ATRX ADD domain (163-292)
# Assay: peptide microarray binding signal (635 nm), min-max normalized on array (fraction of array maximum); higher = stronger binding
# Details: peptide region: Unmod H1 variant; binder concentration: 50 nM
# Method in brief: (§1)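 Within each library, mean intensities of triplicate spots were min-max scaled to give the binding signal. The spots were histone 13-mer peptide–cellulose conjugates on nitrocellulose with a Cy3 tracer, blocked overnight at 4°C. They were then probed for 1 h at 4°C using biotin-labelled HaloTag reader fusions (10 nM to 1 μM) with streptavidin-Alexa Fluor 647 or rabbit histone antibodies (1:10,000 to 1:2,000) with anti-rabbit Alexa 647, and scanned at 635 nm for signal and 532 nm for misprints on an Axon GenePix 4000B.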
row,Binder,peptide microarray binding signal
1,AKPKRAKASKKST [Unmod H1 variant A K P K R A K A S K K S T],0.0106 ± 0.0005
2,TPKKASKPKKAAS [Unmod H1 variant T P K K A S K P K K A A S],0.0118 ± 0.00065
3,PKKSVAFKKTKKE [Unmod H1 variant P K K S V A F K K T K K E],0.0103 ± 0.00015
4,KKSTDHPKYSDMI [Unmod H1 variant K K S T D H P K Y S D M I],0.01 ± 7.3e-05

# Same assay, conditions: peptide region: Unmod H1 variant; binder concentration: 500 nM
row,Binder,peptide microarray binding signal
1,AKPKRAKASKKST [Unmod H1 variant A K P K R A K A S K K S T],0.018 ± 0.00086
2,TPKKASKPKKAAS [Unmod H1 variant T P K K A S K P K K A A S],0.00967 ± 0.00036
3,PKKSVAFKKTKKE [Unmod H1 variant P K K S V A F K K T K K E],0.00867 ± 0.00023
4,KKSTDHPKYSDMI [Unmod H1 variant K K S T D H P K Y S D M I],0.00895 ± 0.0005

# Molecular target: HaloTag-ING2 PHD (mouse Ing2 200-280)
# Assay: as above
# Details: peptide region: Unmod H1 variant; binder concentration: 10 nM
# Method in brief: as §1
row,Binder,peptide microarray binding signal
1,AKPKRAKASKKST [Unmod H1 variant A K P K R A K A S K K S T],0.00334 ± 4.8e-05
2,TPKKASKPKKAAS [Unmod H1 variant T P K K A S K P K K A A S],0.00167 ± 1.7e-05
3,PKKSVAFKKTKKE [Unmod H1 variant P K K S V A F K K T K K E],0.00203 ± 5.4e-05
4,KKSTDHPKYSDMI [Unmod H1 variant K K S T D H P K Y S D M I],0.00269 ± 3e-05

# Same assay, conditions: peptide region: Unmod H1 variant; binder concentration: 100 nM
row,Binder,peptide microarray binding signal
1,AKPKRAKASKKST [Unmod H1 variant A K P K R A K A S K K S T],0.00638 ± 0.0014
2,TPKKASKPKKAAS [Unmod H1 variant T P K K A S K P K K A A S],0.00489 ± 0.00044
3,PKKSVAFKKTKKE [Unmod H1 variant P K K S V A F K K T K K E],0.00298 ± 7.3e-05
4,KKSTDHPKYSDMI [Unmod H1 variant K K S T D H P K Y S D M I],0.00418 ± 0.00013

# Molecular target: anti-H3K4me3 antibody ab8580
# Assay: as above
# Details: peptide region: Unmod H1 variant; binder concentration: 1:2,000 dilution
# Method in brief: as §1
row,Binder,peptide microarray binding signal
1,AKPKRAKASKKST [Unmod H1 variant A K P K R A K A S K K S T],0.000378 ± 1.4e-05
2,TPKKASKPKKAAS [Unmod H1 variant T P K K A S K P K K A A S],0.000698 ± 3.6e-05
3,PKKSVAFKKTKKE [Unmod H1 variant P K K S V A F K K T K K E],0.000321 ± 6.7e-06
4,KKSTDHPKYSDMI [Unmod H1 variant K K S T D H P K Y S D M I],0.000717 ± 7.3e-05

# Same assay, conditions: peptide region: Unmod H1 variant; binder concentration: 1:10,000 dilution
row,Binder,peptide microarray binding signal
1,AKPKRAKASKKST [Unmod H1 variant A K P K R A K A S K K S T],0.000913 ± 2.8e-05
2,TPKKASKPKKAAS [Unmod H1 variant T P K K A S K P K K A A S],0.000571
3,PKKSVAFKKTKKE [Unmod H1 variant P K K S V A F K K T K K E],0.000628 ± 6.7e-06
4,KKSTDHPKYSDMI [Unmod H1 variant K K S T D H P K Y S D M I],0.000856 ± 1.8e-05

# Molecular target: anti-H3K9me3 antibody ab8898
# Assay: as above
# Details: peptide region: Unmod H1 variant; binder concentration: 1:2,000 dilution
# Method in brief: as §1
row,Binder,peptide microarray binding signal
1,AKPKRAKASKKST [Unmod H1 variant A K P K R A K A S K K S T],0.000347 ± 7e-06
2,TPKKASKPKKAAS [Unmod H1 variant T P K K A S K P K K A A S],0.000181
3,PKKSVAFKKTKKE [Unmod H1 variant P K K S V A F K K T K K E],0.000423 ± 4.2e-05
4,KKSTDHPKYSDMI [Unmod H1 variant K K S T D H P K Y S D M I],0.000196 ± 2.1e-06

# Same assay, conditions: peptide region: Unmod H1 variant; binder concentration: 1:10,000 dilution
row,Binder,peptide microarray binding signal
1,AKPKRAKASKKST [Unmod H1 variant A K P K R A K A S K K S T],0.000634
2,TPKKASKPKKAAS [Unmod H1 variant T P K K A S K P K K A A S],0.000519 ± 5.6e-06
3,PKKSVAFKKTKKE [Unmod H1 variant P K K S V A F K K T K K E],0.000519 ± 5.6e-06
4,KKSTDHPKYSDMI [Unmod H1 variant K K S T D H P K Y S D M I],0.00075 ± 7.9e-06

# Molecular target: T1, HaloTag-ATRX ADD domain (163-292)
# Assay: as above
# Details: peptide region: H4 53-65; peptide modifications: H4K59me2; binder concentration: 50 nM
# Method in brief: as §1
row,Binder,peptide microarray binding signal
1,ETRGVLKVFLENV [H4 53-65 E T R G V L Kme2 V F L E N V],0.00674 ± 0.0001

# Same assay, conditions: peptide region: H4 53-65; peptide modifications: H4K59me2; binder concentration: 500 nM
row,Binder,peptide microarray binding signal
1,ETRGVLKVFLENV [H4 53-65 E T R G V L Kme2 V F L E N V],0.00752 ± 0.00054

# Molecular target: HaloTag-ING2 PHD (mouse Ing2 200-280)
# Assay: as above
# Details: peptide region: H4 53-65; peptide modifications: H4K59me2; binder concentration: 10 nM
# Method in brief: as §1
row,Binder,peptide microarray binding signal
1,ETRGVLKVFLENV [H4 53-65 E T R G V L Kme2 V F L E N V],0.0113 ± 0.00022

# Same assay, conditions: peptide region: H4 53-65; peptide modifications: H4K59me2; binder concentration: 100 nM
row,Binder,peptide microarray binding signal
1,ETRGVLKVFLENV [H4 53-65 E T R G V L Kme2 V F L E N V],0.00758 ± 0.0001

# Molecular target: anti-H3K4me3 antibody ab8580
# Assay: as above
# Details: peptide region: H4 53-65; peptide modifications: H4K59me2; binder concentration: 1:2,000 dilution
# Method in brief: as §1
row,Binder,peptide microarray binding signal
1,ETRGVLKVFLENV [H4 53-65 E T R G V L Kme2 V F L E N V],0.00177 ± 0.00011

# Same assay, conditions: peptide region: H4 53-65; peptide modifications: H4K59me2; binder concentration: 1:10,000 dilution
row,Binder,peptide microarray binding signal
1,ETRGVLKVFLENV [H4 53-65 E T R G V L Kme2 V F L E N V],0.00394 ± 0.0003

# Molecular target: anti-H3K9me3 antibody ab8898
# Assay: as above
# Details: peptide region: H4 53-65; peptide modifications: H4K59me2; binder concentration: 1:2,000 dilution
# Method in brief: as §1
row,Binder,peptide microarray binding signal
1,ETRGVLKVFLENV [H4 53-65 E T R G V L Kme2 V F L E N V],0.00122 ± 2.8e-05

# Same assay, conditions: peptide region: H4 53-65; peptide modifications: H4K59me2; binder concentration: 1:10,000 dilution
row,Binder,peptide microarray binding signal
1,ETRGVLKVFLENV [H4 53-65 E T R G V L Kme2 V F L E N V],0.003113 ± 2.6e-05
